# Measured values published in PMC11006913.
# Changes are numbered by the printed parent chain.
# Assays:
# Experiment in all cases: PBM; 200 nM protein, PBS
# Details in all cases: dsDNA, one strand shown
# SIX6 [1] = molecular target: T1, SIX6 (Homo sapiens, UniProt O95475 114-200, L167I)
# T1 sequence: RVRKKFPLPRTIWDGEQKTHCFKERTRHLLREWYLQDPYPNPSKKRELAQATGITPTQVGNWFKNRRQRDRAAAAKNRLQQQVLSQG
# SIX6 [2] = molecular target: T2, SIX6 (Homo sapiens, UniProt O95475 114-200, L143V)
# T2 sequence: T1 sequence with L30V, I54L
# SIX6 [3] = molecular target: T3, SIX6 (Homo sapiens, UniProt O95475 114-200, H141N)
# T3 sequence: T1 sequence with H28N, I54L
# SIX6 [4] = molecular target: T4, SIX6 (Homo sapiens, UniProt O95475 114-200, T165P)
# T4 sequence: T1 sequence with T52P, I54L
# SIX6 [5] = molecular target: T5, SIX6 (Homo sapiens, UniProt O95475 114-200, L167M)
# T5 sequence: T1 sequence with I54M
# SIX6 [6] = molecular target: T6, SIX6 (Homo sapiens, UniProt O95475 114-200, L143M)
# T6 sequence: T1 sequence with L30M, I54L
# SIX6 [7] = molecular target: T7, SIX6 (Homo sapiens, UniProt O95475 114-200, L143I)
# T7 sequence: T1 sequence with L30I, I54L
# SIX6 [8] = molecular target: T8, SIX6 (Homo sapiens, UniProt O95475 114-200, T165G)
# T8 sequence: T1 sequence with T52G, I54L
# SIX6 [9] = molecular target: T9, SIX6 (Homo sapiens, UniProt O95475 114-200, T139Q)
# T9 sequence: T1 sequence with T26Q, I54L
# SIX6 [10] = molecular target: T10, SIX6 (Homo sapiens, UniProt O95475 114-200, T165A)
# T10 sequence: T1 sequence with T52A, I54L
# SIX6 [11] = molecular target: T11, SIX6 (Homo sapiens, UniProt O95475 114-200, L167V)
# T11 sequence: T1 sequence with I54V
# SIX6 [12] = molecular target: T12, SIX6 (Homo sapiens, UniProt O95475 114-200)
# T12 sequence: T1 sequence with I54L
# SIX6 [13] = molecular target: T13, SIX6 (Homo sapiens, UniProt O95475 114-200, T165I)
# T13 sequence: T1 sequence with T52I, I54L
Sequence,binding signal (SIX6 [1]),binding signal (SIX6 [2]),binding signal (SIX6 [3]),binding signal (SIX6 [4]),binding signal (SIX6 [5]),binding signal (SIX6 [6]),binding signal (SIX6 [7]),binding signal (SIX6 [8]),binding signal (SIX6 [9]),binding signal (SIX6 [10]),binding signal (SIX6 [11]),binding signal (SIX6 [12]),binding signal (SIX6 [13])
GGCCCCAA,"8.91 upbm affinity estimate (log intensity, higher = more binding, comparable within an allelic series)","8.77 upbm affinity estimate (log intensity, higher = more binding, comparable within an allelic series)","8.92 upbm affinity estimate (log intensity, higher = more binding, comparable within an allelic series)","9.01 upbm affinity estimate (log intensity, higher = more binding, comparable within an allelic series)","8.96 upbm affinity estimate (log intensity, higher = more binding, comparable within an allelic series)","8.92 upbm affinity estimate (log intensity, higher = more binding, comparable within an allelic series)","8.81 upbm affinity estimate (log intensity, higher = more binding, comparable within an allelic series)","8.9 upbm affinity estimate (log intensity, higher = more binding, comparable within an allelic series)","9.04 upbm affinity estimate (log intensity, higher = more binding, comparable within an allelic series)","8.9 upbm affinity estimate (log intensity, higher = more binding, comparable within an allelic series)","8.9 upbm affinity estimate (log intensity, higher = more binding, comparable within an allelic series)","8.82 upbm affinity estimate (log intensity, higher = more binding, comparable within an allelic series)","8.91 upbm affinity estimate (log intensity, higher = more binding, comparable within an allelic series)"
GGCCTCCA,"8.94 upbm affinity estimate (log intensity, higher = more binding, comparable within an allelic series)","8.93 upbm affinity estimate (log intensity, higher = more binding, comparable within an allelic series)","8.87 upbm affinity estimate (log intensity, higher = more binding, comparable within an allelic series)","9.13 upbm affinity estimate (log intensity, higher = more binding, comparable within an allelic series)","8.94 upbm affinity estimate (log intensity, higher = more binding, comparable within an allelic series)","8.87 upbm affinity estimate (log intensity, higher = more binding, comparable within an allelic series)","8.9 upbm affinity estimate (log intensity, higher = more binding, comparable within an allelic series)","9 upbm affinity estimate (log intensity, higher = more binding, comparable within an allelic series)","8.8 upbm affinity estimate (log intensity, higher = more binding, comparable within an allelic series)","8.84 upbm affinity estimate (log intensity, higher = more binding, comparable within an allelic series)","9.03 upbm affinity estimate (log intensity, higher = more binding, comparable within an allelic series)","8.82 upbm affinity estimate (log intensity, higher = more binding, comparable within an allelic series)","8.87 upbm affinity estimate (log intensity, higher = more binding, comparable within an allelic series)"
AGTGTATC,"11 upbm affinity estimate (log intensity, higher = more binding, comparable within an allelic series)","10.3 upbm affinity estimate (log intensity, higher = more binding, comparable within an allelic series)","11 upbm affinity estimate (log intensity, higher = more binding, comparable within an allelic series)","9.91 upbm affinity estimate (log intensity, higher = more binding, comparable within an allelic series)","10.7 upbm affinity estimate (log intensity, higher = more binding, comparable within an allelic series)","11 upbm affinity estimate (log intensity, higher = more binding, comparable within an allelic series)","10.4 upbm affinity estimate (log intensity, higher = more binding, comparable within an allelic series)","11.1 upbm affinity estimate (log intensity, higher = more binding, comparable within an allelic series)","11.3 upbm affinity estimate (log intensity, higher = more binding, comparable within an allelic series)","11 upbm affinity estimate (log intensity, higher = more binding, comparable within an allelic series)","10.8 upbm affinity estimate (log intensity, higher = more binding, comparable within an allelic series)","11 upbm affinity estimate (log intensity, higher = more binding, comparable within an allelic series)","10.9 upbm affinity estimate (log intensity, higher = more binding, comparable within an allelic series)"
GATCCAGA,"10.5 upbm affinity estimate (log intensity, higher = more binding, comparable within an allelic series)","10 upbm affinity estimate (log intensity, higher = more binding, comparable within an allelic series)","10.4 upbm affinity estimate (log intensity, higher = more binding, comparable within an allelic series)","9.57 upbm affinity estimate (log intensity, higher = more binding, comparable within an allelic series)","10.1 upbm affinity estimate (log intensity, higher = more binding, comparable within an allelic series)","10.3 upbm affinity estimate (log intensity, higher = more binding, comparable within an allelic series)","10.1 upbm affinity estimate (log intensity, higher = more binding, comparable within an allelic series)","10.4 upbm affinity estimate (log intensity, higher = more binding, comparable within an allelic series)","10.6 upbm affinity estimate (log intensity, higher = more binding, comparable within an allelic series)","10.4 upbm affinity estimate (log intensity, higher = more binding, comparable within an allelic series)","10.3 upbm affinity estimate (log intensity, higher = more binding, comparable within an allelic series)","10.5 upbm affinity estimate (log intensity, higher = more binding, comparable within an allelic series)","10.3 upbm affinity estimate (log intensity, higher = more binding, comparable within an allelic series)"
CTATATCA,"11.2 upbm affinity estimate (log intensity, higher = more binding, comparable within an allelic series)","10.4 upbm affinity estimate (log intensity, higher = more binding, comparable within an allelic series)","11.2 upbm affinity estimate (log intensity, higher = more binding, comparable within an allelic series)","9.95 upbm affinity estimate (log intensity, higher = more binding, comparable within an allelic series)","10.7 upbm affinity estimate (log intensity, higher = more binding, comparable within an allelic series)","11 upbm affinity estimate (log intensity, higher = more binding, comparable within an allelic series)","10.4 upbm affinity estimate (log intensity, higher = more binding, comparable within an allelic series)","11.1 upbm affinity estimate (log intensity, higher = more binding, comparable within an allelic series)","11.1 upbm affinity estimate (log intensity, higher = more binding, comparable within an allelic series)","11 upbm affinity estimate (log intensity, higher = more binding, comparable within an allelic series)","10.9 upbm affinity estimate (log intensity, higher = more binding, comparable within an allelic series)","10.9 upbm affinity estimate (log intensity, higher = more binding, comparable within an allelic series)","11.1 upbm affinity estimate (log intensity, higher = more binding, comparable within an allelic series)"
ACGGGCGG,"8.9 upbm affinity estimate (log intensity, higher = more binding, comparable within an allelic series)","8.8 upbm affinity estimate (log intensity, higher = more binding, comparable within an allelic series)","8.96 upbm affinity estimate (log intensity, higher = more binding, comparable within an allelic series)","8.88 upbm affinity estimate (log intensity, higher = more binding, comparable within an allelic series)","8.9 upbm affinity estimate (log intensity, higher = more binding, comparable within an allelic series)","8.96 upbm affinity estimate (log intensity, higher = more binding, comparable within an allelic series)","8.91 upbm affinity estimate (log intensity, higher = more binding, comparable within an allelic series)","9.03 upbm affinity estimate (log intensity, higher = more binding, comparable within an allelic series)","9.17 upbm affinity estimate (log intensity, higher = more binding, comparable within an allelic series)","9.02 upbm affinity estimate (log intensity, higher = more binding, comparable within an allelic series)","8.77 upbm affinity estimate (log intensity, higher = more binding, comparable within an allelic series)","8.94 upbm affinity estimate (log intensity, higher = more binding, comparable within an allelic series)","8.98 upbm affinity estimate (log intensity, higher = more binding, comparable within an allelic series)"
